The values that follow come from PubChem BioAssay (NCI).

What all share (experiment): NCI-60 one-dose screen, 48 h (100 = growth as untreated, 0 = no growth, -100 = all killed)
One assay concerns SR leukemia. Particulars: 10 µM unless noted.
A further assay deals with RPMI-8226 leukemia. To be noted: 10 µM unless noted.
For the next assay, the system named is OVCAR-8 ovarian. Particulars: 10 µM unless noted.
A further assay deals with OVCAR-5 ovarian. Particulars: 10 µM unless noted.
Another assay has as its system OVCAR-4 ovarian. Particulars: 10 µM unless noted.
The next assay deals with SK-OV-3 ovarian. To be noted: 10 µM unless noted.
The subject of a further assay is IGROV1 ovarian. To be noted: 10 µM unless noted.
The next assay concerns OVCAR-3 ovarian. To be noted: 10 µM unless noted.
The subject of a further assay is NCI/ADR-RES ovarian. Particulars: 10 µM unless noted.
A further assay deals with HS 578T breast. Particulars: 10 µM.

This is part of a sample that, as a whole, favours compounds with a hit. Of some 83,000 tested, about 20% had one in any assay.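 Negative percent growth values reflect cell death: -40 means 40% of the cells present at the start died, and -100 means all died.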 A number with no mark means an inactive call. Calls of active or inactive are those of the source. Rule for the calls: active = growth percent below 10; inactive = the rest.

On to `C=CC(=O)Nc1cc2c(Nc3ccc(F)c(Cl)c3)ncnc2cc1C#CC(C)(C)N1CCN(C)CC1`, for which the growth with SR leukemia was -14.2% (active); in the assay with RPMI-8226 leukemia, -34.2% (active); with OVCAR-8 ovarian, -73.5% (active); in the assay with OVCAR-5 ovarian, -95.5% (active); with OVCAR-4 ovarian, -96.2% (active); with SK-OV-3 ovarian, -96.6% (active). In addition, the results for the growth in the assay on IGROV1 ovarian, with OVCAR-3 ovarian and in the assay with NCI/ADR-RES ovarian were -73.9% (active), -96.7% (active) and -52.2% (active), respectively.

As for `CO[C@H](C(=O)N[C@@H](CCCCNC(=O)OCc1ccccc1)C(=O)OC(C)(C)C)[C@@H]1Cc2cc3cc(OC4CC(OC5CC(O)C(O)C(C)O5)C(O)C(C)O4)c(C)c(O)c3c(O)c2C(=O)[C@H]1OC1CC(OC2CC(OC3CC(C)(O)C(O)C(C)O3)C(O)C(C)O2)C(O)C(C)O1` (stereo partly drawn), the growth in the assay on SR leukemia is 7.17% (active); in the assay with RPMI-8226 leukemia, -5.01% (active); in the assay on OVCAR-8 ovarian, 12.9%; with OVCAR-5 ovarian, -77.9% (active); in the assay with OVCAR-4 ovarian, 43.1%; with SK-OV-3 ovarian, -52.7% (active). For the same compound, the growth is 22.2% in the assay with IGROV1 ovarian, 24.8% in the assay with OVCAR-3 ovarian, -16.4% (active) with HS 578T breast and 73.2% with NCI/ADR-RES ovarian.

Regarding `COc1ccc(/C(C)=C(\c2ccc(Cl)cc2)c2ccc(OCCN3CCCCCC3)cc2)cc1`, the growth is 1.94% (active) in the assay on SR leukemia; 51.2% in the assay with RPMI-8226 leukemia; 69.1% with OVCAR-8 ovarian; 74.3% with OVCAR-5 ovarian; 56.4% in the assay on OVCAR-4 ovarian; 55.7% with SK-OV-3 ovarian. Also, the growth was 67.1% in the assay on IGROV1 ovarian, 58.2% in the assay on OVCAR-3 ovarian and 82.8% with NCI/ADR-RES ovarian.

On to `COc1cc(NCCN(CC(C)C)CC(C)C)c2ncc(C)cc2c1`, for which the growth in the assay on SR leukemia was 76.3%; in the assay on RPMI-8226 leukemia, 62.6%; with OVCAR-8 ovarian, 68.7%; in the assay on OVCAR-5 ovarian it was 111%; with OVCAR-4 ovarian, 34.6%; with SK-OV-3 ovarian, 88.8%. The growth is 76.5% with IGROV1 ovarian, 1.71% (active) in the assay with OVCAR-3 ovarian, 100% in the assay with HS 578T breast and 76.5% in the assay on NCI/ADR-RES ovarian.

In the case of `Cn1cnc(-c2cc3nccc(Oc4ccc(NC(=S)NC(=O)Cc5ccccc5)cc4F)c3s2)c1`, the growth with SR leukemia was 69.3%; with RPMI-8226 leukemia, 54.9%; in the assay with OVCAR-8 ovarian it was 75.9%; in the assay on OVCAR-5 ovarian, 111%; in the assay on OVCAR-4 ovarian, 86.7%; in the assay on SK-OV-3 ovarian, 82.6%. The growth was 95.4% in the assay with IGROV1 ovarian, 80.5% in the assay with OVCAR-3 ovarian and 96% in the assay on NCI/ADR-RES ovarian.

As to `COc1cc2ncnc(Nc3ccc(O)cc3)c2cc1OC`, the growth in the assay on SR leukemia is 27.1%; in the assay on RPMI-8226 leukemia, 97.2%; in the assay on OVCAR-8 ovarian, 70.7%; in the assay on OVCAR-5 ovarian, 59.2%; with OVCAR-4 ovarian it was 88.1%; in the assay with SK-OV-3 ovarian it was 5.29% (active). For the same compound, the results for the growth in the assay with IGROV1 ovarian, with OVCAR-3 ovarian and in the assay with NCI/ADR-RES ovarian were 38.2%, 87.4% and 91.3%, respectively.

As for `Cc1c(Cn2c(C)nc3c(C(=O)O)cc(N4CCOCC4)cc32)cccc1C(F)(F)F`, the growth in the assay with SR leukemia is 75.7%; in the assay with RPMI-8226 leukemia, 104%; in the assay with OVCAR-8 ovarian it was 92.1%; in the assay with OVCAR-5 ovarian, 101%; with OVCAR-4 ovarian it was 96.2%; in the assay on SK-OV-3 ovarian, 96%. The growth was 114% with IGROV1 ovarian, 87.2% in the assay on OVCAR-3 ovarian and 62.1% in the assay with NCI/ADR-RES ovarian.

As for `O=C1C=CC2(NN=C(c3ccccc3)N2c2ccccc2)c2cccc(O)c21` (stereo not drawn), the growth was 38.5% in the assay with SR leukemia; 65.5% in the assay with RPMI-8226 leukemia; 62.2% with OVCAR-8 ovarian; 39.9% in the assay with OVCAR-5 ovarian; 40.8% in the assay with OVCAR-4 ovarian; 91.2% in the assay with SK-OV-3 ovarian. Moreover, the growth was 53.8% in the assay with IGROV1 ovarian, 11.3% in the assay with OVCAR-3 ovarian and 42.2% in the assay with NCI/ADR-RES ovarian.

In the case of `O=c1[nH]ccc2c(S(=O)(=O)N3CCCNCC3)cccc12`, the growth in the assay with SR leukemia is 83.3%; with RPMI-8226 leukemia, 106%; with OVCAR-8 ovarian, 90.4%; with OVCAR-5 ovarian, 62.9%; in the assay with OVCAR-4 ovarian it was 89.5%; in the assay on SK-OV-3 ovarian, -0.289% (active). Moreover, the growth in the assay on IGROV1 ovarian was 31.2%; in the assay on OVCAR-3 ovarian it was 60.7%; with NCI/ADR-RES ovarian it was 75.4%.

`COc1cc2c(cc1OCCCN1Cc3ccc(OCCCCC(=O)N4CCC(CCN5CCCC5)CC4)cc3C1)N=C(N)C21CCCC1`: the growth is 1.87% (active) in the assay on SR leukemia; 62.6% in the assay with RPMI-8226 leukemia; 97.9% in the assay with OVCAR-8 ovarian; 102% in the assay on OVCAR-5 ovarian; 77% in the assay with OVCAR-4 ovarian; 71.7% with SK-OV-3 ovarian. Besides, the growth in the assay on IGROV1 ovarian is 83%; with OVCAR-3 ovarian it was 99.2%; in the assay on NCI/ADR-RES ovarian, 107%.

For the compound `N#Cc1c(NC(=O)c2ccco2)[n+]([O-])c2cc(F)c(F)cc2[n+]1[O-]`, the growth was 8.42% (active) in the assay on SR leukemia; 17.8% in the assay on RPMI-8226 leukemia; 38.9% with OVCAR-8 ovarian; 119% in the assay with OVCAR-5 ovarian; 89.7% with OVCAR-4 ovarian; 99.4% in the assay on SK-OV-3 ovarian. Moreover, the growth in the assay on IGROV1 ovarian was 29.6%; in the assay with OVCAR-3 ovarian, 102%; in the assay on NCI/ADR-RES ovarian it was 112%.

As to `C#Cc1cccc(Nc2ncnc3cc(OC)c(OCCCCCCC(=O)NO)cc23)c1`, the growth with SR leukemia was 1.46% (active); in the assay with RPMI-8226 leukemia it was -14.9% (active); with OVCAR-8 ovarian, -21.5% (active); in the assay with OVCAR-5 ovarian, -8.42% (active); with OVCAR-4 ovarian, 6.28% (active); in the assay with SK-OV-3 ovarian, -58.2% (active). Besides, the growth is -41.3% (active) in the assay with IGROV1 ovarian, -19.9% (active) in the assay with OVCAR-3 ovarian and 14.4% in the assay on NCI/ADR-RES ovarian.

For `CCS(=O)(=O)N1CCN(c2ccc(Nc3ncc(C(N)=O)c(NC4CC4)n3)cc2)CC1`, the growth in the assay on SR leukemia was 48.9%; with RPMI-8226 leukemia, 62.2%; in the assay on OVCAR-8 ovarian, 89%; in the assay with OVCAR-5 ovarian it was 86.7%; with OVCAR-4 ovarian, 111%; in the assay on SK-OV-3 ovarian, 80.7%. Also, the growth was 77.4% with IGROV1 ovarian, 90.2% in the assay on OVCAR-3 ovarian and 101% with NCI/ADR-RES ovarian.

Take `CC(C)NC[C@@H](C(=O)N1CCN(c2ncnc3c2[C@H](C)C[C@H]3O)CC1)c1ccc(Cl)cc1`: the growth with SR leukemia was 45.5%; with RPMI-8226 leukemia it was 61.2%; in the assay with OVCAR-8 ovarian, 68.3%; with OVCAR-5 ovarian it was 54.4%; in the assay on OVCAR-4 ovarian, 77.5%; with SK-OV-3 ovarian, -9.72% (active). The growth in the assay on IGROV1 ovarian was 0.674% (active); with OVCAR-3 ovarian, 49.7%; in the assay on NCI/ADR-RES ovarian, 84.2%.
